# Test results: article PMC5540273 (PLoS ONE, 2017)
# Assays:
# Settings in all cases: concentration: 1 μM, replicates: in singlicate; n = 1
# PKMYT1 = tested on: PKMYT1
# PKN1 = tested on: PKN1
# PKN2 = tested on: PKN2
# PLK1 = tested on: PLK1
# PLK2 = tested on: PLK2
# PLK3 = tested on: PLK3
# PLK4 = tested on: PLK4
# PRKCD = tested on: PRKCD
# PRKCE = tested on: PRKCE
# PRKCH = tested on: PRKCH
# 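Also: KINOMEscan kinase panel screen.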
Structure (SMILES),%Inh (PKMYT1),%Inh (PKN1),%Inh (PKN2),%Inh (PLK1),%Inh (PLK2),%Inh (PLK3),%Inh (PLK4),%Inh (PRKCD),%Inh (PRKCE),%Inh (PRKCH)
Cc1c2ccc(N(C)c3ccnc(Nc4cccc(S(N)(=O)=O)c4)n3)cc2nn1Cc1ccccc1.Cl.Cl [GW787226],0%,0%,0%,0%,0%,15%,50%,0%,0%,0%
CCc1ccnc(/C=C/c2n[nH]c3cc(Sc4ccccc4C(=O)NC)ccc23)c1,0%,9%,0%,0%,0%,0%,83%,9%,12%,0%
CC(=O)Nc1ccc(COc2ccc(Nc3ccnc4cc(-c5ccccn5)ccc34)cc2)cc1.Cl [GW440148],0%,32%,0%,0%,0%,0%,0%,0%,0%,0%
NCC(NC(=O)c1cc(-c2cn[nH]c2)c(-c2ccnc3[nH]ccc23)s1)c1ccccc1.O=C(O)C(F)(F)F.O=C(O)C(F)(F)F (stereo not shown) [GSK1325775],0%,52%,66%,14%,5%,14%,29%,99.8%,98.7%,95.1%
